Measurements from the supplement of paper PMC11732987, “Enantioselective OTUD7B fragment discovery through chemoproteomics screening and high-throughput optimisation” (Communications Chemistry, 2025).

Columns and labels:
Experiment in all cases: log2 ratio of Biotin-Ahx-Ub-VS probe labelling (fragment/DMSO); higher = less target engagement (more negative = stronger competition), active = hit call of the paper (q ≤ 0.05, log2 ratio ≤ -1)
Conditions in all cases: compound concentration: 200 uM; treatment time: 3 h
[1] = molecular target: T1, USP19 (UniProt O94966)
T1 sequence (whole entry): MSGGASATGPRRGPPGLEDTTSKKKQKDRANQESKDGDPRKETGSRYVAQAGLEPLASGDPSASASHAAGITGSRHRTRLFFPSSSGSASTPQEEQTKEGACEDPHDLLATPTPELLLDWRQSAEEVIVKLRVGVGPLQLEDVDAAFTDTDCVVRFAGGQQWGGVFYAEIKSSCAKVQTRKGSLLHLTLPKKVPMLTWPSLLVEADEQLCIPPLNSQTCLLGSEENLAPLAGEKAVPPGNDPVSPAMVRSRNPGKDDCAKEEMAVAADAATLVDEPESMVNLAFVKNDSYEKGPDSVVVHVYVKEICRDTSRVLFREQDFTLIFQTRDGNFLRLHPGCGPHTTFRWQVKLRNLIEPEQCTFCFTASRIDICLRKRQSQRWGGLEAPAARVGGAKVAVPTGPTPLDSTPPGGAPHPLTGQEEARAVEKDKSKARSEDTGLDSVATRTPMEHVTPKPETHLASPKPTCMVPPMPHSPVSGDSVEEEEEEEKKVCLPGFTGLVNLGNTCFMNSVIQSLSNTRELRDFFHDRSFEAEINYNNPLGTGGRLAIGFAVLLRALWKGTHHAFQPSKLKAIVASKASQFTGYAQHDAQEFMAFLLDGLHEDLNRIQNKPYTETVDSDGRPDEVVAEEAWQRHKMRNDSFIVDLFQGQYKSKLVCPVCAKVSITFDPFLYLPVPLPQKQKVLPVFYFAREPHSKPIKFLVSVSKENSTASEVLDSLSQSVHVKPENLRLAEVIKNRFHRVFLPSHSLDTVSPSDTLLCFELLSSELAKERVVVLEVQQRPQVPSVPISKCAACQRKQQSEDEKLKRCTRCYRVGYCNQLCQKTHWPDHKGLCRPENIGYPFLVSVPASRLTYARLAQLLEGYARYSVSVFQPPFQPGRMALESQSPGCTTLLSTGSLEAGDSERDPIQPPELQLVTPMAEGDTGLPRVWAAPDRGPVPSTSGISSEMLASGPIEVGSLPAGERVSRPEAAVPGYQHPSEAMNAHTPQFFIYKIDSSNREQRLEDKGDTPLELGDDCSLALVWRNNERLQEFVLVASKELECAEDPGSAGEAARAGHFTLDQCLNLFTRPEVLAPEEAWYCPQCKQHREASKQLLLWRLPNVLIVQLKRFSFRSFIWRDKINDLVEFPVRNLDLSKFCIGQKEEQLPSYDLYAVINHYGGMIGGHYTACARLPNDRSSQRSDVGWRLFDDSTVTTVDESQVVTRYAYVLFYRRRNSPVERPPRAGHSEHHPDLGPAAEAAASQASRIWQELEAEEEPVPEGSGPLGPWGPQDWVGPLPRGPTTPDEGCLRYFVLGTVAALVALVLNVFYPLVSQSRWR
How it was run: (§1)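 Average log2 ratios of fragment over vehicle were obtained by unpaired t-test from global-median-normalised Spectronaut label-free quantities. Proteins with ≥2 unique peptides were included. HEK293T lysate (495 µg per sample) was treated in triplicate with fragment at 200 µM or vehicle for 3 h, then with Biotin-Ahx-Ub-VS at 0.5 µM final for 1 h, and labelled DUBs were NeutrAvidin-enriched and run by diaPASEF LC-MS/MS.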

[2] = molecular target: T2, USP22 (UniProt Q9UPT9)
T2 sequence (whole entry): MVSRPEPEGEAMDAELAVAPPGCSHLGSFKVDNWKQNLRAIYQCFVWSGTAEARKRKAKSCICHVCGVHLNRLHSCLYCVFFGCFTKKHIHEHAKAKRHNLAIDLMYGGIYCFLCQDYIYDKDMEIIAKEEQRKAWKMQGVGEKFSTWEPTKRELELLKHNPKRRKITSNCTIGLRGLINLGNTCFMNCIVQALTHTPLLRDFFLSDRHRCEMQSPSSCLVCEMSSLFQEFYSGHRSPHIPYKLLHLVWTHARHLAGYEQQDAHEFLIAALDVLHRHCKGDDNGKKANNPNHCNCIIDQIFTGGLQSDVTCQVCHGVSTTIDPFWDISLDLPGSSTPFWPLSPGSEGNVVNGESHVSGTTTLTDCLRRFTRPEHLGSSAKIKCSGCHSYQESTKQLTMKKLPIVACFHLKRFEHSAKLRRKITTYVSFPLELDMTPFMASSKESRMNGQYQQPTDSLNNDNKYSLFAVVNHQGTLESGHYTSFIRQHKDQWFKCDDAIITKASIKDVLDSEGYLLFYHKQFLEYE
How it was run: as §1

[3] = molecular target: USP24 (UniProt Q9UPU5)
How it was run: as §1

[4] = molecular target: T3, USP25 (UniProt Q9UHP3)
T3 sequence (whole entry): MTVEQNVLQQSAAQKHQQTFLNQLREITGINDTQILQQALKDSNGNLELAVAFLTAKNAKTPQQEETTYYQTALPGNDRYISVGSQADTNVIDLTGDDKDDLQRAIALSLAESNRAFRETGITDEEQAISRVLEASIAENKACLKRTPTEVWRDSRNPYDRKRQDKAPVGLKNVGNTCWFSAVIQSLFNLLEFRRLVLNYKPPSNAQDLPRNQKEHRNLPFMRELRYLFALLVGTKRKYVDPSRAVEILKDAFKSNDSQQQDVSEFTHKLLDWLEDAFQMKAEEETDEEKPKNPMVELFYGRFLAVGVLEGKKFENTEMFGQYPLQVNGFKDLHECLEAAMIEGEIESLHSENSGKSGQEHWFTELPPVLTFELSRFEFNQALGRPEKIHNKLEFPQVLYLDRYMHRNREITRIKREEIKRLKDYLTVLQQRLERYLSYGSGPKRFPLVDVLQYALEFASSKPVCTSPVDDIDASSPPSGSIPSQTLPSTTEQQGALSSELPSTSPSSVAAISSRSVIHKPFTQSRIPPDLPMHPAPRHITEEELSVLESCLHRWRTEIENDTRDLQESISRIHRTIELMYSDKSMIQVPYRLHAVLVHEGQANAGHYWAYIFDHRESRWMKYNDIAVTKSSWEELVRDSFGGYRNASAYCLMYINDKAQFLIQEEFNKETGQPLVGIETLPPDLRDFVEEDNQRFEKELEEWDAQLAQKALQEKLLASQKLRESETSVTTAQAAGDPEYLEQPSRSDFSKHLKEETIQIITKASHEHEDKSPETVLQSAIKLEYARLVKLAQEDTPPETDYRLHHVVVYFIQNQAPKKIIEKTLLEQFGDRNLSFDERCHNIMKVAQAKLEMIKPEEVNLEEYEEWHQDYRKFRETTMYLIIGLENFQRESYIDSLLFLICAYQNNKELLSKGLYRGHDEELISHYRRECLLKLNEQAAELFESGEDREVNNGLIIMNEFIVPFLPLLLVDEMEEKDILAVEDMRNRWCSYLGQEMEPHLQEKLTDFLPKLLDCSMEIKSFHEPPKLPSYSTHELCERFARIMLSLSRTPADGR
How it was run: as §1

[5] = molecular target: T4, USP28 (UniProt Q96RU2)
T4 sequence (whole entry): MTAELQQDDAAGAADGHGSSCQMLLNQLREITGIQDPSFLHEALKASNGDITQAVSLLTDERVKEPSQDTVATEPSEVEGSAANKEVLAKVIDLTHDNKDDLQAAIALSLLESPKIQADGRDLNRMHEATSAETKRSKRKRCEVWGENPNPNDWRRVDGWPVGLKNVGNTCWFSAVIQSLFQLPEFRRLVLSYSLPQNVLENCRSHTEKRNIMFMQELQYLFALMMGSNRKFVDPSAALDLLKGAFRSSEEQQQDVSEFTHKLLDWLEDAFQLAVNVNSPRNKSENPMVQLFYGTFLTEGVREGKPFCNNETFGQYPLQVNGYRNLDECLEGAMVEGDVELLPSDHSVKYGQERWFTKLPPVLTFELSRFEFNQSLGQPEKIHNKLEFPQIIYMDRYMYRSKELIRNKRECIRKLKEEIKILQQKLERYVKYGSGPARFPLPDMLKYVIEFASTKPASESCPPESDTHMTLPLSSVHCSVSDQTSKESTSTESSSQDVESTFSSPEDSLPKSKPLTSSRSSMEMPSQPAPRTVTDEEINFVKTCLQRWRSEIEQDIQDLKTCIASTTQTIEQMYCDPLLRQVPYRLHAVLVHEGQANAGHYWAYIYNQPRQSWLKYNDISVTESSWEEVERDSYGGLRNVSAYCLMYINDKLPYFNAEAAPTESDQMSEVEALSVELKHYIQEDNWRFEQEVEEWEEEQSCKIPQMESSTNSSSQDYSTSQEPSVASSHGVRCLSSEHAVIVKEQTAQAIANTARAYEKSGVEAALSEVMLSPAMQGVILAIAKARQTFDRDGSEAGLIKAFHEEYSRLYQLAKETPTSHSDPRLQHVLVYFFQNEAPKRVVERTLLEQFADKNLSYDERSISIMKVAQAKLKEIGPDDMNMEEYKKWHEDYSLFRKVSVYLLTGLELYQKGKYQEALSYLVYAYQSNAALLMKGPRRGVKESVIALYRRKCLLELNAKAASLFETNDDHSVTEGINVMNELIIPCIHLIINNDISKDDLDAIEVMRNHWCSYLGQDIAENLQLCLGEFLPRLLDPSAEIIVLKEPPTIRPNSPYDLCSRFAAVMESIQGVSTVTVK
How it was run: as §1

Measured: log2 ratio of Biotin-Ahx-Ub-VS probe labelling

Sequence of USP24 (Q9UPU5 whole entry): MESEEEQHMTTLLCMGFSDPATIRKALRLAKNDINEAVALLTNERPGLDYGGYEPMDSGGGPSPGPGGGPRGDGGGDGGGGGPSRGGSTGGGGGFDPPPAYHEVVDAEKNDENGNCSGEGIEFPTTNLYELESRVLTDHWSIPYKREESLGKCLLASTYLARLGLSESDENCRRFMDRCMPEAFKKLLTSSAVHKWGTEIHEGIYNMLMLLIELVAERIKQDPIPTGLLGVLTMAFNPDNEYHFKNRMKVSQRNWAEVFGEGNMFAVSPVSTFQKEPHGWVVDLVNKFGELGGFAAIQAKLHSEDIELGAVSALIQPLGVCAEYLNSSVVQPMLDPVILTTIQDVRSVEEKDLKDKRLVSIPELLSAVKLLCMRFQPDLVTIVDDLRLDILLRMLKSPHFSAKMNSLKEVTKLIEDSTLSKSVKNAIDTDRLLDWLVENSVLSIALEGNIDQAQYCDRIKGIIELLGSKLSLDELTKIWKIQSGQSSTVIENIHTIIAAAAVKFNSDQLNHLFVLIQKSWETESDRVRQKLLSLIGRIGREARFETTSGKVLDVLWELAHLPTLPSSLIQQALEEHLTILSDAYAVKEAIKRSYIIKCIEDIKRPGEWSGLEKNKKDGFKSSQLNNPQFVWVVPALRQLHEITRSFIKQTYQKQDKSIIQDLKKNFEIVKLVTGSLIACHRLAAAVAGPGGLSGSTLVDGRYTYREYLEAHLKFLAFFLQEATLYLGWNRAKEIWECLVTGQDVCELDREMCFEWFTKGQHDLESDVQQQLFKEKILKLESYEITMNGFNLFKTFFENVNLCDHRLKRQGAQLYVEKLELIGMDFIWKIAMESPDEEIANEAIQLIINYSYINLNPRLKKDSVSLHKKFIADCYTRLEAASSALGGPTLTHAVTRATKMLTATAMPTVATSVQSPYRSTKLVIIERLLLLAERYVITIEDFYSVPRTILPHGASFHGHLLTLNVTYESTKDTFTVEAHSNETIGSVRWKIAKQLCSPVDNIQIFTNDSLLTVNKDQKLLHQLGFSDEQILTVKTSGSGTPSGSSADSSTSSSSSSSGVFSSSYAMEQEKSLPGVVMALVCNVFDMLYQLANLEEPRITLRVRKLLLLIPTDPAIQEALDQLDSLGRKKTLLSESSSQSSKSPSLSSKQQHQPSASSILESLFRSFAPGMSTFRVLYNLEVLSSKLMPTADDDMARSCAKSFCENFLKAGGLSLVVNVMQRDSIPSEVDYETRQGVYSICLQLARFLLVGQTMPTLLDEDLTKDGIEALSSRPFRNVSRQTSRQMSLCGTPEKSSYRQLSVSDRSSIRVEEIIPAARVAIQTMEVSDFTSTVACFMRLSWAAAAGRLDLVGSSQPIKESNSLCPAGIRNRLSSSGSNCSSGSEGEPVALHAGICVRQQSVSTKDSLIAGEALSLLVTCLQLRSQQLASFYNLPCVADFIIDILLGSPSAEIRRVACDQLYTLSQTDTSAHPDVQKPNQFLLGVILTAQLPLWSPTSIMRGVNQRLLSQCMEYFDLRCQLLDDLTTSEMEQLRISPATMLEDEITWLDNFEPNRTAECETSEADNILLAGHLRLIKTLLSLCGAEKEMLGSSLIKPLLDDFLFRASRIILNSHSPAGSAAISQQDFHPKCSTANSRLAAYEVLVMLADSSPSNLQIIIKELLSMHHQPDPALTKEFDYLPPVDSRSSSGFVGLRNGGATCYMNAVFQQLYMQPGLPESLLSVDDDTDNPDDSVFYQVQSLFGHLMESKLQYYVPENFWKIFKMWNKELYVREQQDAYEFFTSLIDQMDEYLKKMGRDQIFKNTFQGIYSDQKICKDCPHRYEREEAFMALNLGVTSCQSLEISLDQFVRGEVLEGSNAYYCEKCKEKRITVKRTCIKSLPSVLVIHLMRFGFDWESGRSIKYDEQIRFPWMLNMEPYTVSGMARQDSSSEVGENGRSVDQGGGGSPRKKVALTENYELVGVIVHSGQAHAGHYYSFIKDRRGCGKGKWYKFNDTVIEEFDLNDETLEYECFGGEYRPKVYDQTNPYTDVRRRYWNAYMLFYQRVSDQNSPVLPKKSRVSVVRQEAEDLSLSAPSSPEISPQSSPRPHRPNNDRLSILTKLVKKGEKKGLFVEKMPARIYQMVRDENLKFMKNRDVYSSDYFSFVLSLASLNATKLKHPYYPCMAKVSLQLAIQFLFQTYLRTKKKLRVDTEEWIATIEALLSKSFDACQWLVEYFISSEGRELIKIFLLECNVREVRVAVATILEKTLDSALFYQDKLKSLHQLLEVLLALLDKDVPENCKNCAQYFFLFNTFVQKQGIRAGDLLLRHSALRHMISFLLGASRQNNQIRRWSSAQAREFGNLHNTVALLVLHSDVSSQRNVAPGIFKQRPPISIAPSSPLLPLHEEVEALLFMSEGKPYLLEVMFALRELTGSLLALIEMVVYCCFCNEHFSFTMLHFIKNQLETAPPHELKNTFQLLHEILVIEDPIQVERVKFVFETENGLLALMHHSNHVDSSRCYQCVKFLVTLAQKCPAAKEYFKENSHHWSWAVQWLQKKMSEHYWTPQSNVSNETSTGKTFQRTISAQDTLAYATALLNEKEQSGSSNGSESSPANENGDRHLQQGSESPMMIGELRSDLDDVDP

Cc1nc(CC2CCN(C(=O)CCl)CC2)no1
inactive: [1] -0.747 | [2] -0.386 | [3] -0.783 | [4] -0.763 | [5] -0.873
